# From the supplement of paper PMC6555819
# Legend:
# Assay in all cases: PBM binding z-score (relative to random genomic background probes); higher = stronger binding; sequences stand for … in GC…GCGATTGACAGCGTAGAATGAAGG
# [1] = tested on: PPARg:RXRa DBDmut IVT, anti-RXR (DBD mutation: RXRa K156A/R161A, NR concentration 270 nM, RXRa partner concentration 90 nM)
# Procedure, shortened: (§1)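 Custom Agilent 4×180K protein-binding microarrays carried double-stranded probes. Their 34-nt variable regions held direct-repeat seeds, single-nucleotide variants, half-site ablations and random human genomic background sequences. Arrays were incubated 1 h with ligand-free nuclear receptor dimers in PBS pH 7.4, 2% milk, 0.02% Triton X-100, 1 mM DTT, 0.2 mg/mL BSA and 0.4 mg/ml salmon testes DNA. Antibodies against each partner (one per run) detected binding, and scanned fluorescence was regression-normalized. Binding z-scores use random background probes as reference.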
# [2] = tested on: PPARg:RXRa IVT, anti-PPARg (NR concentration 270 nM, RXRa partner concentration 90 nM)
# Procedure, shortened: as §1
# [3] = tested on: PPARg DBDmut:RXRa IVT, anti-PPARg (DBD mutation: PPARg1 K132A/R137A, NR concentration 270 nM, RXRa partner concentration 90 nM)
# Procedure, shortened: as §1
# [4] = tested on: PPARg DBDmut IVT, anti-PPARg (DBD mutation: PPARg1 K132A/R137A, NR concentration 270 nM)
# Procedure, shortened: as §1
# [5] = tested on: PPARg homodimer (NR concentration 180 nM)
# Procedure, shortened: as §1
# [6] = tested on: PXR:RXRa (NR concentration 270 nM, RXRa partner concentration 90 nM)
# Procedure, shortened: as §1
# [7] = tested on: PXR homodimer (NR concentration 270 nM)
# Procedure, shortened: as §1
# [8] = tested on: RARa:RXR (NR concentration 270 nM, RXRa partner concentration 90 nM)
# Procedure, shortened: as §1
# [9] = tested on: RARa homodimer (NR concentration 270 nM)
# Procedure, shortened: as §1
# [10] = tested on: RARb:RXRa (NR concentration 270 nM, RXRa partner concentration 90 nM)
# Procedure, shortened: as §1
Sequence,PBM binding z-score [1],PBM binding z-score [2],PBM binding z-score [3],PBM binding z-score [4],PBM binding z-score [5],PBM binding z-score [6],PBM binding z-score [7],PBM binding z-score [8],PBM binding z-score [9],PBM binding z-score [10]
CGAACTACGTCATTGACAGGACAGTGAATAGTAA,-0.246,-0.155,0.611,0.69,0.0858,-0.217,0.0481,-0.22,0.592,-0.0589
CAAACTAGGTCACGAAAGGACAAAGTCGAATGAC,8.65,9.28,5.83,2.82,2.7,4.22,0.691,3.22,1.93,4.54
ATCTCTAGGTTACAAGTTCAGTGAAAGAGAGGAC,4.27,4.41,1.99,3.28,2.22,2.38,2.41,2.03,1.88,2.69
TGAATGAGGTTATAAGAACAGGGAACGTTGCAAA,0.968,1.75,0.842,0.453,0.709,0.563,-0.0582,1.32,-0.0801,1.11
GCTGCTAGGTCAACTGATGGTCAGCTACAGCTCG,4.96,3.94,-0.525,-0.577,1.97,1.62,-0.454,2.71,-0.247,4.15
CCTACTGGGCCAAGGTCGTTGATCAGTCAAAGCA,3.4,3.41,-1.53,-1.31,-0.148,0.637,0.241,0.405,-0.549,1.09
GCTGCTAGGTCAACTGATGGTCGGCTAAAGCTCG,4.58,4.01,0.404,-0.469,0.839,1.4,-0.734,2.31,-0.561,4.45
GGAACGAGGGCTAAGTTGATAGCATCTGTCGACG,0.209,0.114,0.146,-0.476,-0.2,-0.47,-0.382,-0.0692,-0.234,0.086
TGTCAAAGTTCAAAGTTAACGTAAGTATCCACAC,0.374,4.24,1.16,1.99,2.65,5.04,4.24,4.46,1.12,5.12
CCTAGTTGGTGAAGGTCACACACGCTATAGGTAC,1.01,2.4,1.24,0.782,2.47,3.34,1.34,3.61,1.61,3.74
CGGACTGGGGCAGAAAGGTTACCATACCATCCGG,3.24,4.12,-0.341,-0.159,1.44,1.41,0.0628,1.82,0.413,2.12
TCTTGTAGATAAACAGGAGGTTAAGAAAGATCGA,1.35,0.282,0.991,1.09,0.0399,0.748,-0.0168,1.05,0.379,0.359
ATATGTAGGTTAGCTGGGGTAATTCAGACTAGGC,6.75,6.17,1.99,1.76,0.916,1.12,0.0639,1.44,0.818,1.02
CCAGACAGGTTAAAGGTAACTCAGTCTGGTACGC,0.728,1.86,-0.35,-0.757,1.24,2.15,-0.196,3.52,0.287,1.69
CCGACTGGAGCAAGGTTACCATAACGCACAGCCA,1.3,0.76,-0.802,-0.726,0.608,0.248,-0.0714,0.527,-0.0817,0.876
CCTTATGGGTCACGAGGTTATAGCACGACGAGCG,6.86,7.13,2.07,2.59,3.76,3.9,0.436,5.4,0.87,4.43
ACAGACAGGTGATGCAGGTAACTCAGGCTATCAT,0.0988,0.729,0.0271,0.231,0.328,-0.33,0.04,-0.107,0.231,-0.0709
AGTCAAAGTCCACTAGGTAACGTAAGATTCAGCT,1.22,1.83,0.418,0.228,0.527,-0.372,0.0413,-0.205,0.764,1.44
TCTAGTTGGTCACGGAGGTCACACAGGACGGGTA,2.41,4.28,0.872,-0.126,3.68,4.78,3.02,4.72,1.58,3.98
GCGACTGGGGCATCAGCAGGTTACCATCACTTAA,4.02,3.08,-0.268,-0.441,0.406,-0.239,-0.641,0.272,-0.548,0.891
ATATGTAGGTTAAGTGTCATTCAGGTTGGTTCGC,7.37,7.34,2.11,2.12,1.85,1.87,0.52,2.1,1.63,1.99
CCTACTGGGCCAAAATGGTCATTGATGCCGATAA,2.55,2.95,-0.67,-0.0275,0.212,-0.439,-0.289,0.45,0.0345,0.172

Sequence,PBM binding z-score [1],PBM binding z-score [2],PBM binding z-score [3],PBM binding z-score [4],PBM binding z-score [5],PBM binding z-score [6],PBM binding z-score [7],PBM binding z-score [8],PBM binding z-score [9],PBM binding z-score [10]
GATACAGGGTCAAGGCCATAGTACGCGTATTGAT,2.5,4.05,0.702,-0.195,1.64,3.94,0.404,4.65,0.823,4.41
GATACAGGGTCAGCTAGAGGCCAGAGAATGGAAA,1.5,2.31,0.246,-1.1,2.84,3.34,0.000802,4.73,0.734,4.34
CTTAGCAGGCCAATCTGGGTCACTCAAGGCTTGA,4.54,5.41,1.49,-0.595,0.867,0.661,-0.63,1.8,-0.332,1.46
AATACAGGGTCACTAGGCCTGAGTAGGTACGAAT,2.96,4.76,1.25,1.34,2.04,2.85,0.251,3.86,0.431,4.06
CCTGCTACGTCATGGTCAGCTAATCTACAGTATG,0.0597,-0.592,0.222,-0.835,-0.235,-0.16,-0.428,-0.116,-0.328,0.259
CCTACTGGGCCATTCAGAGGTCCTTGATCATATG,4.1,3.15,-0.401,0.127,-0.0171,-0.621,-0.408,-0.409,-0.479,0.0641
TCGAGGAGGTTACCAATGGGGCATTCAGCTTTCT,1.15,1,-0.386,-0.775,0.8,1.05,-0.411,1.43,-0.136,1.67
TCTTGTATATCAAGCAGGTTAAGAAAGCCTGAGT,1.41,0.503,0.561,1.48,0.514,0.624,0.331,0.805,0.189,0.615
TCTCGGAGGACACGAAGGTCAGAGTTTTCCAGAG,1.44,1.35,-0.952,-0.619,1.53,2,1.37,2.07,0.114,3.32
CGAACTAGGTCATTTACAGGACAGTGAATAGTAA,8.11,8.23,5.73,3.57,2.35,1.74,0.63,2.39,0.283,3.39
ATACCAAGGTGATCGTGAGGTCATTGATACTAAC,0.662,2.58,0.666,0.349,2.35,5.39,4.33,4.55,0.789,3.25
TCTGCTAGGTCAACGATGGTCAGCTAATCTGCTA,4.23,4.22,0.762,0.898,1.44,1.67,-0.856,2.46,-0.93,4.01
AGAATGAGGTAACCAAAGATCAGGGAAACGCTTG,3.05,2.17,1.22,1.42,-0.124,0.0437,-0.0264,0.577,0.155,0.403
CGTCCAAGGTCATAGGAGGTCAGTAAAGACAGAT,3.22,4.57,1,1.13,5.13,6.88,4.18,6.22,2.02,5.38
ACTAGCAGGCCAAGTATGGGTCACTCAAACAAAG,1.16,1.82,-0.278,-0.249,0.52,0.911,-0.49,1.85,-0.747,1.58
GCAGACAAGTGAAACGCAGGTAACTCAGGGTGGC,-0.601,-0.398,-0.525,-1.2,-0.82,-0.683,-0.723,-0.207,-0.732,-1.75
TCATATAGGTAAACAGGTGAAACTCCGTAAGTTA,5.13,4.56,1.07,1.38,1.21,0.711,0.237,1.28,0.733,0.76
ATCTCTCGGTAACAAGTTCAGTGAAAGAGAGGAC,-0.852,0.6,0.792,1.21,0.807,1.46,1.77,0.694,0.38,1.49
TCGAGTAGGTTACCAAAGGGGCATTCAGCTTTCT,3,2.74,0.155,0.119,0.4,0.735,-0.508,0.81,-0.941,1.37
GCTTGTAGATCAAGATTAAGAAAGACTAAGCTAA,0.366,-0.13,0.0686,0.0924,-0.256,-0.671,-0.582,-0.252,-0.194,-0.426
CCTAGTTAGTCAGGAGGTCACACACCGGATATGA,1.08,2.35,1.22,0.693,3.69,4.33,1.96,4.59,2.45,3.69
CCAGACATGTGAAAGGTAACTCAGTCTGGTACGC,0.121,0.275,-0.125,0.223,0.969,0.118,-0.196,0.553,0.138,0.186
